# From PubChem BioAssay
# ST2 inh – inhibitors of human ST2 (IL1RL1) binding to IL-33, primary screen, biochemical, AlphaLISA; AlphaLISA ST2-Fc/biotin-IL-33 interaction, 1 h; inhibition, % for hits at 17 µM; 78,000 tested, 2.3% active; AID 1259354, 2018; in the data active means inhibition above about 30%
# Target sequence (Q01638 whole entry, looked up): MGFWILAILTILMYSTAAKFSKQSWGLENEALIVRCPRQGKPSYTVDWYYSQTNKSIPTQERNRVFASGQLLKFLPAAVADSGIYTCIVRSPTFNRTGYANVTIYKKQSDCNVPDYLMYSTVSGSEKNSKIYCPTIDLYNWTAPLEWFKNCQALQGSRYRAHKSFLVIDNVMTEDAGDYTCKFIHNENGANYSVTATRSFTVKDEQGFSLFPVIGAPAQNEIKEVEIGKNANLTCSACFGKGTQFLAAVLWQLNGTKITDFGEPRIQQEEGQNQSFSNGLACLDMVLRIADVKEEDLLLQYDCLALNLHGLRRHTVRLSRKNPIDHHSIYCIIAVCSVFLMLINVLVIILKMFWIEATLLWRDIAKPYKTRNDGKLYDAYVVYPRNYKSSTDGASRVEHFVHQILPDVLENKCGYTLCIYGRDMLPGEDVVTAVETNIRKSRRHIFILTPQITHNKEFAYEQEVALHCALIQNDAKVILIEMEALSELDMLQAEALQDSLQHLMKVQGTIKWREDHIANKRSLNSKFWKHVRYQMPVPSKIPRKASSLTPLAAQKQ
# * marks the source's active call; other numbers are inactive results; i = inactive. Shown is part of a subset that was picked to be rich in hits.
SMILES,ST2 inh
Cc1ccnc(-n2c(C)nc3ccccc3c2=O)c1,i
O=[N+]([O-])c1ccc(CN2CCN(Cc3ccccc3)CC2)cc1,i
Brc1cccc(CN2CCN(c3ccccc3)CC2)c1,31%*
CCCCCc1cc(O)c(CC=C(C)C)c(OC)c1,i
CN1CCN(Cc2ccccc2[N+](=O)[O-])CC1,i
Cc1ccccc1-n1c(/C=C2\C(=O)N(C)c3ccccc32)nc2ccccc2c1=O,49%*
O=c1ccc(-c2ccc3ccccc3c2)c2n1C[C@H]1C[C@@H]2CN(S(=O)(=O)c2cccs2)C1,i
CN(Cc1ccccc1)C[C@H]1CN2CC[C@H]1C[C@@H]2CNS(=O)(=O)c1cccs1,i
CC1CN(c2ccccc2[N+](=O)[O-])CC(C)N1 (stereo not given),i
CCN(CC)C(=O)c1ccc2c(c1)C1C=CCC1C(C(=O)O)N2 (stereo not given),60%*
O=[N+]([O-])c1cccc(CN2CC=C(c3ccc(F)cc3)CC2)c1,35%*
O[C@@H]1C[C@H]2CN(Cc3cccc(-c4ccccn4)c3)C[C@H]2C[C@@H]1O,i
CSc1ccc(-c2ccc3n(c2=O)C[C@H]2C[C@@H]3CN(C(=O)c3ccccc3)C2)cc1,i
COc1ccccc1-c1cc([C@H]2CN3CC[C@H]2C[C@@H]3CNC(=S)NCC(C)C)n(C)n1,i
CC(C)(O)c1cn(C[C@H]2C[C@@H]3CCN2C[C@@H]3C(=O)NC2CC2)nn1,i
O=c1c(-c2ccc(OC(F)(F)F)cc2)ccc2n1C[C@H]1C[C@@H]2CN(Cc2cccs2)C1,i
COc1cc(NC(=S)NC[C@H]2C[C@@H]3CCN2C[C@@H]3c2cc(-c3ccccc3)nn2C)cc(OC)c1,i
O=c1c2ccccc2nc(/C=C/c2ccc(O)cc2)n1-c1cccc([N+](=O)[O-])c1,34%*
CC1C(C#N)=C(N)Oc2c1c(=O)oc1ccccc21 (stereo not given),i
CC(=O)c1ccc(NC(=O)OC[C@H]2C[C@@H]3CCN2C[C@@H]3c2cc(C3CCCC3)nn2C)cc1,i
COc1ccccc1CN1CCN(c2ccccc2)CC1,i
Cc1[nH]c2c(C)cccc2c1CCN,i
CC1N=C(c2ccccc2)c2ccccc2N(CC(=O)Nc2ccc(C(C)C)cc2)C1=O (stereo not given),i
Clc1ccc(CN2CCN(c3ccccc3)CC2)c(Cl)c1,91%*
CN(C)Cc1cn(C[C@H]2CC3CCN2C[C@@H]3C(=O)Nc2cccc(O)c2)nn1 (stereo not given in full),i
SMILES,ST2 inh
CCN1CCN(Cc2cc(Br)ccc2OC)CC1,i
Cc1nc(-c2cccs2)cc([C@H]2CN3CC[C@H]2C[C@@H]3COC(=O)Nc2ccc(C(C)C)cc2)n1,i
O[C@@H]1C[C@H]2CN(C3CCN(c4ncccn4)CC3)C[C@H]2C[C@@H]1O,i
CC1(C)C(C(=O)N2CCCC(Nc3ccc(F)cc3)C2)C1(C)C (stereo not given),i
O=C(O)c1cccc2c1NC(C(=O)O)C1CC(Sc3ccccc3[N+](=O)[O-])C(Cl)C21 (stereo not given),96%*
COc1ccc(N2CCN(Cc3cccc(Cl)c3Cl)CC2)cc1,32%*
C=C[C@H]1CN2CC[C@H]1C[C@@H]2CNC(=S)NCC1CCCCC1,i
Cn1nc(-c2ccccc2)cc1[C@H]1CN2CC[C@H]1C[C@@H]2CNC(=O)c1ccc2c(c1)OCO2,i
COc1ccc(CCNC2CCC(C)C2)cc1 (stereo not given),50%*
COc1ccc(OC)c(S(=O)(=O)NC[C@H]2C[C@@H]3CCN2C[C@@H]3c2cc(-c3cccs3)nn2C)c1,i
COc1ccc(-c2ccc3n(c2=O)C[C@H]2C[C@@H]3CN(C(=O)c3ccc(C#N)cc3)C2)cc1,i
Brc1ccc(CNCCc2c[nH]c3ccccc23)cc1,i
Cc1cccc(-n2c(-c3cccnc3)nc3ccccc3c2=O)c1,46%*
Fc1ccc(N2CCN(Cc3ccccc3)CC2)cc1,i
Fc1ccc(CN2CCN(c3ccccc3F)CC2)cc1F,i
CCNC(=S)NC[C@H]1C[C@@H]2CCN1C[C@@H]2CC,i
CC(Cc1ccccc1F)NCc1noc(-c2ccc3c(c2)OCO3)n1 (stereo not given),i
CN1CCN(C(=O)Cc2cc(=O)[nH][nH]c2=O)CC1c1ccccc1 (stereo not given),i
Cc1cccc(-n2c(/C=C3\C(=O)Nc4ccccc43)nc3ccccc3c2=O)c1,i
COc1ccc(N2CCN(Cc3ccc(OC)c(C)c3)CC2)cc1,36%*
CCN1CCN(Cc2cccc(Br)c2)CC1,i
CN1CCN(Cc2ccc(Cl)c(Cl)c2)CC1,i
Cn1cncc1-c1cccc2c1CCNC2,i
Clc1ccc(CN2CCN(c3ccccc3)CC2)cc1Cl,i
O=C1CC(=O)N(c2ccc(F)cc2)C(=O)N1,i
SMILES,ST2 inh
CN1CCN(Cc2ccc(F)c(Br)c2)CC1,i
COc1ccc(N2CCN(Cc3ccc(Cl)cc3)CC2)cc1,44%*
COc1ccc(-c2cc([C@H]3CN4CC[C@H]3C[C@@H]4CNC(=O)Nc3ccc(Cl)cc3)n(C)n2)cc1OC,i
COc1ccc(/C=C/c2nc3ccccc3c(=O)n2-c2ccccc2OC)cc1,32%*
CCN1CCN(Cc2ccc(OC)c(C)c2C)CC1,i
COc1ccccc1CN1CCN(C)CC1,i
CN(C)c1ccc(N2CCNCC2)c([N+](=O)[O-])c1,i
COC[C@H]1CCCN1C[C@H]1CN2CC[C@H]1C[C@@H]2CNC(=S)NCc1ccco1,i
COc1cc(C(=O)NC[C@H]2C[C@@H]3CCN2C[C@@H]3c2cc(-c3ccco3)nc(C)n2)cc(OC)c1OC,i
CCOC(=O)c1c(C)n(C2CCCCC2)c2ccc(O)cc12,i
O=C(Nc1nccs1)[C@H]1CN2CCC1C[C@@H]2Cn1cc(CCO)nn1 (stereo not given in full),i
COc1ccc(Cl)cc1/C=C/[N+](=O)[O-],97%*
COc1ccc(CN2CCN(C)CC2)c(OC)c1C,i
COc1ccc(N2CCN(Cc3ccc(Cl)c(Cl)c3)CC2)cc1,35%*
Fc1ccccc1N1CCN(Cc2ccc(Cl)cc2)CC1,i
COc1ccc(C(=O)N2C[C@@H]3C[C@H](C2)c2ccc(NC(=O)c4cccs4)c(=O)n2C3)cc1,i
COc1ccccc1[C@@H]1CN(C(=O)CCn2cncn2)[C@@H]2C3CCN(CC3)[C@@H]21,i
CN1CCN(Cc2cccc([N+](=O)[O-])c2)CC1,i
N#CC1=C(N)Oc2c(c(=O)oc3ccccc23)C1c1ccc(F)cc1 (stereo not given),i
COc1ccccc1-c1cc([C@H]2CN3CC[C@H]2C[C@@H]3CNC(=O)COc2ccccc2)n(C)n1,i
O=[N+]([O-])c1ccc(O)cc1CN1CCN(Cc2ccccc2)CC1,i
COc1ccc(CN2CCN(CCO)CC2)cc1C,i
CN1CCN(Cc2cccc(Br)c2)CC1,i
O=C1Nc2ccccc2C12CCN(Cc1noc(C3CCCO3)n1)CC2 (stereo not given),i
